Source: PubChem BioAssay AID489036 (National Center for Advancing Translational Sciences (NCATS), 2010)
Inconclusive results are not listed. Active and inactive are the calls of the source. Calls follow the shape of the dose curve; as a rule, active = well fitted inhibition curve with a large enough effect; inconclusive = small, poorly fitted or top-dose-only effect, or effect the other way; inactive = flat fitted curve, though single readings scatter.

Test: VP16 selectivity assay for inhibitors of ROR gamma transcriptional activity
Settings: Drosophila Schneider Gal4-VP16 UAS-luciferase reporter, 20 h; series mostly up to 92.2 µM; activity change, negative = inhibition: at the top concentration
Method in brief: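 Drosophila Schneider cells stably expressing a Gal4-VP16 fusion under a metallothionein promoter and a UAS-driven Photinus luciferase reporter. Compound preincubated 1 hr, copper sulfate added (700 uM final), then 20 hr at ambient temperature before luminescence read.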

| SMILES | activity change, negative = inhibition | Potency |
| --- | --- | --- |
| CCCCNC(=O)CC(c1ccc2c(c1)OCO2)c1c(O)cc(OC)cc1OC (stereo not drawn) | -10.5% (inactive) | – |
| COCOc1cc(OC)cc(OC)c1C(CC(=O)N1CC(C)CC(C)C1)c1ccc2c(c1)OCO2 (stereo not drawn) | – | 45.7 µM (active) |
| COCC1CCCN(C(=O)CC(c2ccc3c(c2)OCO3)c2c(O)cc(OC)cc2OC)C1 (stereo not drawn) | -15.9% (inactive) | – |
| CCNC(=O)CCc1nc(-c2ccc(C(C)(C)C)cc2)no1 | – | 5.75 µM (active) |
| Cc1cc(C)nc(-n2nc(C)cc2NC(=O)CNC(C)c2ccccc2)n1 (stereo not drawn) | – | 18.2 µM (active) |
| C[C@H]1O[C@@H](O[C@H]2[C@@H](O)C[C@@H](O[C@H]3[C@@H](O)C[C@H](O[C@H]4CC[C@@]5(C)[C@H](CC[C@@H]6[C@@H]5CC[C@]5(C)[C@@H](C7=CC(=O)OC7)CC[C@]65O)C4)O[C@@H]3C)O[C@@H]2C)C[C@H](O)[C@@H]1O | -3.54% (inactive) | – |
| COc1cc(O)c(C(CC(=O)N2CCCC(C)C2)c2ccc3c(c2)OCO3)c(OC)c1 (stereo not drawn) | 10.9% (inactive) | – |
| CC(C)(C)c1ccc(S(=O)(=O)Nc2ccc(C(O)(C(F)(F)F)C(F)(F)F)cc2)cc1 | – | 18.2 µM (active) |
| COc1cc(O)c(C(CC(=O)N2C[C@H](C)C[C@H](C)C2)c2ccc3c(c2)OCO3)c(OC)c1 (stereo partly drawn) | -26.4% (inactive) | – |
| O=C(/C=C/c1ccc(S(=O)(=O)N2CCOCC2)cc1)NC(=S)Nc1ccc(N2CCOCC2)cc1 | – | 20.4 µM (active) |
| C#CCOc1cc(OC)cc(OC)c1C(CC(=O)N1CCCC(C)C1)c1ccc2c(c1)OCO2 (stereo not drawn) | – | 45.7 µM (active) |
| COc1cc(OC)c(C(CC(=O)N2CC(C)CC(C)C2)c2ccc3c(c2)OCO3)c(OCC(N)=O)c1 (stereo not drawn) | -8.5% (inactive) | – |
| COc1cc(O)c(C(CC(=O)N2CCCCC2)c2ccc(C)cc2)c(OC)c1 (stereo not drawn) | -1.68% (inactive) | – |
| COc1ccc(C(CC(=O)N2CCCC(C)C2)c2ccc3c(c2)OCO3)c(O)c1 (stereo not drawn) | -16.5% (inactive) | – |
| Cc1ccc(-c2cn(-c3ccccc3)c3[n+]2CCCS3)cc1 | – | 10.2 µM (active) |
| COc1ccc2nc(NNC(=O)COc3ccccc3)sc2c1 | – | 6.45 µM (active) |
| C=C1Nc2c(-c3ccc(F)cc3)cnn2C(N)=C1c1ccccc1 | – | 0.288 µM (active) |
| CC1=C(\C=C/C(C)=C/C=C\C(C)=C\C(=O)O)C(C)(C)CCC1 | – | 8.48 µM (active) |
| COc1cc(O)c(C(CC(=O)N2CCCC(C)C2)c2ccccc2)c(OC)c1 (stereo not drawn) | 1.81% (inactive) | – |
| CC(C)[C@H](NC(=O)C1CCN(C(=O)[C@@H]2CCCN2C(=O)OC(C)(C)C)CC1)C(=O)NCc1ccc(F)cc1 | 13% (inactive) | – |
| CCOc1ncccc1C(=O)OCC(=O)Nc1ccc(-c2nc3ccc(C)cc3s2)cc1 | – | 2.57 µM (active) |
| CC1CCCN(C(=O)CC(c2ccc3c(c2)OCO3)c2ccc(O)cc2O)C1 (stereo not drawn) | -16.7% (inactive) | – |
| CC1CCCN(C(=O)CC(c2ccc3c(c2)OCO3)c2c(O)cccc2Cl)C1 (stereo not drawn) | – | 40.7 µM (active) |
| COc1cc(O)c(C(CC(=O)N2CCCC(COc3ccc(F)cc3)C2)c2ccc3c(c2)OCO3)c(OC)c1 (stereo not drawn) | -6.39% (inactive) | – |
| COc1cc(O)c(C(CC(=O)N2CCCC2)c2ccc3c(c2)OCO3)c(OC)c1 (stereo not drawn) | -4.65% (inactive) | – |
| CCn1cc(C(=O)O)c(=O)c2cnc(N3CCN(C(=S)NC(=O)c4ccccc4)CC3)nc21 | – | 20.4 µM (active) |
| COc1cc(O)c(C(CC(=O)N2CCC[C@@H](C)C2)c2ccc3c(c2)OCO3)c(OC)c1 (stereo partly drawn) | – | inactive |
| COc1cc(O)c(C(CC(=O)N2CCCC(CO)C2)c2ccc3c(c2)OCO3)c(OC)c1 (stereo not drawn) | -18.2% (inactive) | – |
